In PubChem BioAssay (EPA / NIEHS):
Records with an inconclusive call do not appear. Active and inactive are the calls of the source. How the source made its calls, unless noted: active means hit-call score of the fitted dose curve at least 0.9, where 1 is the maximum; inactive means score below 0.9.

Key:
[1] = ATG_TAL_CIS: Attagene CIS-FACTORIAL HepG2 Assay for human TAL Basal Promoter (AID 2282966); details: HepG2 Attagene cis-factorial TAL promoter reporter; actives raise or lower the signal;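 further: background control endpoint measuring basal TAL promoter reporter mRNA not a specific factor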
Summary of the method: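 Human hepatoma HepG2 cells, transfected with promoter-regulated reporter units, were treated 24 h. Reporter transcript levels, measured through RT-PCR and capillary electrophoresis, were fitted for gain or loss relative to DMSO.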

[2] = ATG_TGFb_CIS: Attagene CIS-FACTORIAL HepG2 Assay for human Transforming Growth Factor (TGF) (AID 2282967); details: HepG2 Attagene CIS TGFb reporter, mRNA transcription; actives raise or lower the signal
Summary of the method: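 Multiplexed cis-reporter HepG2 system, 24 h treatment; mRNA induction read by fluorescence after RT-PCR and CE; DMSO negative control, bidirectional curve fitting.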

[3] = ATG_VDRE_CIS: Attagene CIS-FACTORIAL HepG2 Assay for human Vitamin D Receptor Element (VDRE) (AID 2282968); details: HepG2 VDRE cis-reporter transcription, actives raise or lower the signal
Summary of the method: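 Transfected HepG2 reporter cells, chemical treatment 24 h. RNA isolated, cDNA amplified with reporter-specific primers, products analysed by capillary electrophoresis. Endpoint fitted in both directions versus DMSO.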

[4] = target: X-box-binding protein 1 (Homo sapiens) (UniProt P17861); experiment: ATG_Xbp1_CIS: Attagene CIS-FACTORIAL HepG2 Assay for human X-box Binding Protein 1 (XBP1) (AID 2282972); details: HepG2 XBP1 cis-element reporter, Attagene multiplex; actives raise or lower the signal
Sequence of X-box-binding protein 1 (Homo sapiens) (P17861 whole entry, looked up): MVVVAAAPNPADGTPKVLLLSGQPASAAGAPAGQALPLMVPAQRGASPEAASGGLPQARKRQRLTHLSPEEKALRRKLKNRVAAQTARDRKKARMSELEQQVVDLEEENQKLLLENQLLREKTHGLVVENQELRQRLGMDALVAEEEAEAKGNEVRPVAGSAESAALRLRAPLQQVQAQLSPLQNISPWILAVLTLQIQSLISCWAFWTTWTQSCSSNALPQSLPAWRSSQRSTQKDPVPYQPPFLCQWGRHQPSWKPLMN
Summary of the method: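 Multiplexed cis-reporter readout in transfected HepG2 liver cells. Exposure lasted 24 hours. Activity in either direction was fitted against DMSO as negative control and baseline.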

[5] = ATG_M_19_TRANS: Attagene TRANS-FACTORIAL HepG2 Assay for M19 Transcription Factor (Internal Marker) (AID 2282974; active means hit-call score of the fitted dose curve at least 0.9, where 1 is the maximum); details: HepG2 Attagene TRANS-FACTORIAL M19 internal marker reporter
Summary of the method: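 Background-control readout: after 24 h chemical exposure of transfected HepG2 carrying GAL4-driven reporter units, RNA was reverse-transcribed, amplified, fluorescently labeled and sized by capillary electrophoresis; gain-of-signal fit against DMSO.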

[6] = ATG_GAL4_TRANS: Attagene TRANS-FACTORIAL HepG2 Assay for GAL4 (Internal Marker) (AID 2282976; active means hit-call score of the fitted dose curve at least 0.9, where 1 is the maximum); details: HepG2 Attagene TRANS GAL4 internal marker reporter
Summary of the method: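 Liver HepG2 line bearing multiplexed GAL4-UAS reporter constructs; 24 h chemical treatment. Transcripts were quantified as fluorescent fragments on capillary electrophoresis after RT-PCR and HpaI cut, with activity fitted upward from DMSO.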

[7] = target: Oxysterols receptor LXR-beta (Homo sapiens) (UniProt P55055); experiment: ATG_LXRb_TRANS: Attagene TRANS-FACTORIAL HepG2 Assay for human Liver X Receptor beta (LXRb) (AID 2282981; active means hit-call score of the fitted dose curve at least 0.9, where 1 is the maximum); details: HepG2 Attagene TRANS GAL4-LXRb reporter, mRNA
Sequence of Oxysterols receptor LXR-beta (Homo sapiens) (P55055 whole entry, looked up, the tested form may be a part): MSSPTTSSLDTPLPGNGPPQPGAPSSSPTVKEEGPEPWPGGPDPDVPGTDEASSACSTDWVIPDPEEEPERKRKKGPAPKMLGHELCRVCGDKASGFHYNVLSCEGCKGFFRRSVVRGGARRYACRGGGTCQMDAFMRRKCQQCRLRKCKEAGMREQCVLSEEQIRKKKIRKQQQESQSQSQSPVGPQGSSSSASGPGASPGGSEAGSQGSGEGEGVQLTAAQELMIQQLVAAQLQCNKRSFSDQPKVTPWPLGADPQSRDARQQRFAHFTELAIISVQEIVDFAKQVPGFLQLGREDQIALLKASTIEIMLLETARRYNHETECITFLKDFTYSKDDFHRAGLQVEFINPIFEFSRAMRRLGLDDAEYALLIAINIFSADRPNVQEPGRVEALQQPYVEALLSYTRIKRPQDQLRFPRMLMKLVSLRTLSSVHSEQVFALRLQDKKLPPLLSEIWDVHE
Summary of the method: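 Liver-derived HepG2 cells transfected with Gal4-responsive reporters were dosed for 24 h. Activation was scored as rise in reporter mRNA, by RT-PCR and capillary electrophoresis, above DMSO baseline.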

[8] = target: Hepatocyte nuclear factor 4-alpha (Homo sapiens) (UniProt P41235); experiment: ATG_HNF4a_TRANS: Attagene TRANS-FACTORIAL HepG2 Assay for human Hepatocyte Nuclear Factor 4 alpha (HNF4a) (AID 2282982; active means hit-call score of the fitted dose curve at least 0.9, where 1 is the maximum); details: HepG2 HNF4a transactivation reporter, mRNA readout
Sequence of Hepatocyte nuclear factor 4-alpha (Homo sapiens) (P41235 whole entry, looked up, the tested form may be a part): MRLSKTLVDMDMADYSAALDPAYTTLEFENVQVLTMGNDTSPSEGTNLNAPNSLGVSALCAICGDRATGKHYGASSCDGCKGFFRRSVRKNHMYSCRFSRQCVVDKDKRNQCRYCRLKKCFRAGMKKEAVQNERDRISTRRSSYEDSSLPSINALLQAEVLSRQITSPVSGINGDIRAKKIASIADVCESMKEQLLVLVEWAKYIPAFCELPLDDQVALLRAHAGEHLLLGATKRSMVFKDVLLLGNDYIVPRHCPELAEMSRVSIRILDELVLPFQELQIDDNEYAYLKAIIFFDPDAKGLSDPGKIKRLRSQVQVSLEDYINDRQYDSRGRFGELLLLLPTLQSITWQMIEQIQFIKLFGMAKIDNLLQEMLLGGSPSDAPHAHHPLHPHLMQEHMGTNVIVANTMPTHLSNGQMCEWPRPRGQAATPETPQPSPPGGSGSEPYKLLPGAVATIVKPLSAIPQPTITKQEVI
Summary of the method: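 Using HepG2 liver cells transfected with GAL4-UAS reporter units, chemical-induced mRNA increases were assessed after 24 hours. Fluorescent RT-PCR fragments were separated by capillary electrophoresis and compared with DMSO negative controls.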

[9] = ATG_M_06_TRANS: Attagene TRANS-FACTORIAL HepG2 Assay for M06 Transcription Factor (Internal Marker) (AID 2282983; active means hit-call score of the fitted dose curve at least 0.9, where 1 is the maximum); details: HepG2 Attagene TRANS M06 internal marker reporter
Summary of the method: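 Multi-reporter-transfected HepG2, 24 h treatment; reporter transcripts quantified via RT-PCR, primer-extension labelling and CE. DMSO-normalized gain-of-signal fit.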

[10] = target: Nuclear receptor subfamily 4 group A member 2 (Homo sapiens) (UniProt P43354); experiment: ATG_NURR1_TRANS: Attagene TRANS-FACTORIAL HepG2 Assay for human Nuclear Receptor Related Protein 1 (NURR1) (AID 2282985; active means hit-call score of the fitted dose curve at least 0.9, where 1 is the maximum); details: HepG2 Attagene TRANS reporter, mRNA readout
Sequence of Nuclear receptor subfamily 4 group A member 2 (Homo sapiens) (P43354 whole entry, looked up, the tested form may be a part): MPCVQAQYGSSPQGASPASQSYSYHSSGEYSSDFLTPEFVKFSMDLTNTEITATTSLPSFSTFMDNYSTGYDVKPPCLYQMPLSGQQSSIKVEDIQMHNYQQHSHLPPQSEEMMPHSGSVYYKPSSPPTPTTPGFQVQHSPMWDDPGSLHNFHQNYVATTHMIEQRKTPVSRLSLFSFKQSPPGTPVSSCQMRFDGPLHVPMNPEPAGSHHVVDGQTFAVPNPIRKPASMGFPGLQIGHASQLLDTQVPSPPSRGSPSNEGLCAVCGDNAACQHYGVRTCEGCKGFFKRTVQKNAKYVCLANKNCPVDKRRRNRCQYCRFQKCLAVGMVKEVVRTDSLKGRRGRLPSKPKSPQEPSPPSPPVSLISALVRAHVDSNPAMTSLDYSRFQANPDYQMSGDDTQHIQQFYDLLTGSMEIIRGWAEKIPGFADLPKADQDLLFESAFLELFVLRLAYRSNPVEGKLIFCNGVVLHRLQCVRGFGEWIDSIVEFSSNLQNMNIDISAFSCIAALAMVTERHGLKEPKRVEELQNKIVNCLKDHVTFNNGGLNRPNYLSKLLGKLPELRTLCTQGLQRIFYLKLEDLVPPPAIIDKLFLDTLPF
Summary of the method: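 Chimeric NR-Gal4 proteins were expressed in human HepG2 cells bearing GAL4-UAS reporter units, and induced reporter mRNA was quantified 24 h post-dosing by RT-PCR and capillary electrophoresis.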

[11] = target: Transcriptional activator Myb (Homo sapiens) (UniProt P10242); experiment: ATG_Myb_CIS: Attagene CIS-FACTORIAL HepG2 Assay for human Myeloblastosis (Myb) Proto-Oncogene Transcription Factor (AID 2282986); details: HepG2 Attagene CIS-FACTORIAL Myb reporter transcription; actives raise or lower the signal
Sequence of Transcriptional activator Myb (Homo sapiens) (P10242 whole entry, looked up): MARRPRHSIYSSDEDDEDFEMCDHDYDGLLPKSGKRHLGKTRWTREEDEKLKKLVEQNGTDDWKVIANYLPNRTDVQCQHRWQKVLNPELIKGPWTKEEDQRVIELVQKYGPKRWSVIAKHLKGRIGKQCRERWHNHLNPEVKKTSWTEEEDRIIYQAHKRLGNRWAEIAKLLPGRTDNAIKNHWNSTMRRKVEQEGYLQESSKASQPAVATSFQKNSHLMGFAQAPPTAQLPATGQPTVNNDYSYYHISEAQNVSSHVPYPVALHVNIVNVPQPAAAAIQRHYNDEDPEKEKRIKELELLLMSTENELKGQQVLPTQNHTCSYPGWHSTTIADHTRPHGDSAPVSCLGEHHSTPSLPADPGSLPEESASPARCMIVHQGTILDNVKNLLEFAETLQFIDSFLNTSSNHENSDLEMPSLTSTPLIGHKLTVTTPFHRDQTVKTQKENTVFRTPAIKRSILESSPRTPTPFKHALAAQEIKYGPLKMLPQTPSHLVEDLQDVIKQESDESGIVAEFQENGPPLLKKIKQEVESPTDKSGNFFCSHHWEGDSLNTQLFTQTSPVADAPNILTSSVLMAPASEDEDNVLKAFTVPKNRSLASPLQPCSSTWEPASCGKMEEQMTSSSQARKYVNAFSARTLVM
Summary of the method: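 Reporter mRNA is quantified by RT-PCR and capillary electrophoresis 24 h after dosing HepG2 cells transfected with cis-regulated reporter units, which track endogenous transcription factor activity. Gain and loss of signal are fitted versus DMSO baseline.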

[12] = target: Nuclear respiratory factor 1 (Homo sapiens) (UniProt Q16656); experiment: ATG_NRF1_CIS: Attagene CIS-FACTORIAL HepG2 Assay for human Nuclear Respiratory Factor 1 (NRF1) Orphan Gene (AID 2282987); details: HepG2 NRF1 cis-element reporter, Attagene multiplex; actives raise or lower the signal
Sequence of Nuclear respiratory factor 1 (Homo sapiens) (Q16656 whole entry, looked up): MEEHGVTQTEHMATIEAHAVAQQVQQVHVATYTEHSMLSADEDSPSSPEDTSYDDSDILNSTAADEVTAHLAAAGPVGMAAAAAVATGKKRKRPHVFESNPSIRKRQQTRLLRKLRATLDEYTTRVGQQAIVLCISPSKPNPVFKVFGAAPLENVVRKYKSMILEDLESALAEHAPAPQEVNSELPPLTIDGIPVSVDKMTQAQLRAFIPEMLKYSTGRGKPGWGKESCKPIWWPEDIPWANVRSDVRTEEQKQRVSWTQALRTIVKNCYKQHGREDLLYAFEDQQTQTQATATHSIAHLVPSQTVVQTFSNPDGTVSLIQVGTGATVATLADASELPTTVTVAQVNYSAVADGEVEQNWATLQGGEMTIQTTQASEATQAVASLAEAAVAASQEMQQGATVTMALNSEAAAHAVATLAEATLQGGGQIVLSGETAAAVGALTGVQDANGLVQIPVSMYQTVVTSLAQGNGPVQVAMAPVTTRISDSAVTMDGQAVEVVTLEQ
Summary of the method: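 Endogenous NRF1-driven reporter transcription in transfected HepG2 cells after 24 h treatment. Readout: RT-PCR products, 6-FAM labelled and resolved by capillary electrophoresis; changes fitted both directions relative to DMSO.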

[13] = target: Glucocorticoid receptor (Homo sapiens) (UniProt P04150); experiment: ATG_GR_TRANS: Attagene TRANS-FACTORIAL HepG2 Assay for human Glucocorticoid Receptor (GR) (AID 2282978; active means hit-call score of the fitted dose curve at least 0.9, where 1 is the maximum;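 further: activators score as hits since higher reporter transcript over DMSO is fitted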); details: HepG2 Attagene TRANS GR reporter, mRNA transcription
Sequence of Glucocorticoid receptor (Homo sapiens) (P04150 whole entry, looked up, the tested form may be a part): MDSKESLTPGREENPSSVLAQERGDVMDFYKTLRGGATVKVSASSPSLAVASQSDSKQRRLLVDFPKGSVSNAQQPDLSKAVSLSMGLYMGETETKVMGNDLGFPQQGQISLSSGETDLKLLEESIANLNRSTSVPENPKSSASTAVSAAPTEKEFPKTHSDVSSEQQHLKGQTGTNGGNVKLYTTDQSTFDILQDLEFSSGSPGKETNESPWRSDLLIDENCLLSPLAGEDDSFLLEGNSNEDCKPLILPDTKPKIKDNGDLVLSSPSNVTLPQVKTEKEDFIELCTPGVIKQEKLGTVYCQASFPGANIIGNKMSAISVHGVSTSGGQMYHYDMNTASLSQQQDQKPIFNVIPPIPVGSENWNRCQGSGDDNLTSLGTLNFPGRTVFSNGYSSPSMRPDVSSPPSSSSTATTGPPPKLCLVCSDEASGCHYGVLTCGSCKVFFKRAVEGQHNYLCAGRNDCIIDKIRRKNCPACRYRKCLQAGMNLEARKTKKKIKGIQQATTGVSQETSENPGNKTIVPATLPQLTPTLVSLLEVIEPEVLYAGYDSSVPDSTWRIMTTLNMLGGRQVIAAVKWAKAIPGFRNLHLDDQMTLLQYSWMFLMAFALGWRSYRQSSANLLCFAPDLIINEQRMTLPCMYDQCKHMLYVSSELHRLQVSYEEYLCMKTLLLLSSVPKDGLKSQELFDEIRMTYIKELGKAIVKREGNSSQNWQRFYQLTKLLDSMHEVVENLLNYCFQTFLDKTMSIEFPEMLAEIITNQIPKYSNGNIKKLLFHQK
Summary of the method: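 Readout is reporter transcript from a chimeric GR-Gal4 acting on GAL4-UAS in transfected human HepG2 liver cells after 24 h exposure, quantified by RT-PCR and capillary electrophoresis. Activation fitted upward against DMSO.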

[14] = target: Oxysterols receptor LXR-alpha (Homo sapiens) (UniProt Q13133); experiment: ATG_LXRa_TRANS: Attagene TRANS-FACTORIAL HepG2 Assay for human Liver X Receptor alpha (LXRa) (AID 2282980; active means hit-call score of the fitted dose curve at least 0.9, where 1 is the maximum); details: HepG2 Attagene TRANS reporter, LXRa transactivation
Sequence of Oxysterols receptor LXR-alpha (Homo sapiens) (Q13133 whole entry, looked up, the tested form may be a part): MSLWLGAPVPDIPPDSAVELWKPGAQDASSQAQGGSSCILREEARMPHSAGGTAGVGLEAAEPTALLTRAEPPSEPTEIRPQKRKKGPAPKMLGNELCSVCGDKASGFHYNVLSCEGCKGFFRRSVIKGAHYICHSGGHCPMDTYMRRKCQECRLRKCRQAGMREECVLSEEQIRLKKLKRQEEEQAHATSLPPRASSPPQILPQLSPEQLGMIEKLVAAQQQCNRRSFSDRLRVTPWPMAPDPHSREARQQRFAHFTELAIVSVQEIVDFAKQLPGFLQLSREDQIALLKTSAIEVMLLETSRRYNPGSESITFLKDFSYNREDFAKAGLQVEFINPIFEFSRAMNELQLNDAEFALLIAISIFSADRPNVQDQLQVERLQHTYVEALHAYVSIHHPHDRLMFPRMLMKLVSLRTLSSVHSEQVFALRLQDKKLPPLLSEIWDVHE
Summary of the method: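 In this multiplexed TRANS system, compounds act on HepG2 cells carrying GAL4-UAS reporter units and a receptor-GAL4 fusion for 24 h. Induced reporter RNA is amplified, fluorescently labelled and sized by capillary electrophoresis, with DMSO as baseline.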

[15] = target: Bile acid receptor (Homo sapiens) (UniProt Q96RI1); experiment: ATG_FXR_TRANS: Attagene TRANS-FACTORIAL HepG2 Assay for Farnesoid X Receptor (FXR) (AID 2282979; active means hit-call score of the fitted dose curve at least 0.9, where 1 is the maximum;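 further: hits raise reporter mRNA above DMSO so AC50 marks FXR activation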); details: HepG2 Attagene TRANS FXR-GAL4 reporter transcription
Sequence of Bile acid receptor (Homo sapiens) (Q96RI1 whole entry, looked up, the tested form may be a part): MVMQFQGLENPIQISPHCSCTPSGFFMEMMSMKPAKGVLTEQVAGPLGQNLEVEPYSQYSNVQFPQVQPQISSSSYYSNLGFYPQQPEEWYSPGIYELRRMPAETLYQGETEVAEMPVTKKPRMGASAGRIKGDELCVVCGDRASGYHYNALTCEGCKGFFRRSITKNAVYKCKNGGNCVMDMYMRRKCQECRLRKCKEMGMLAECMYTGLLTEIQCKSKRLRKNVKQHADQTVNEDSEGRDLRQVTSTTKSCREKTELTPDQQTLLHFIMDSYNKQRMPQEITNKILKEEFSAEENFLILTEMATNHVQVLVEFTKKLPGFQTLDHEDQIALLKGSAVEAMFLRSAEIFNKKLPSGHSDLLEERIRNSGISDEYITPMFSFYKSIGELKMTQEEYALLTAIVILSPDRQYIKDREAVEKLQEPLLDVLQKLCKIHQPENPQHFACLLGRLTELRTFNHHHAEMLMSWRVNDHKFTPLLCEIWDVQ
Summary of the method: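 After 24 h chemical treatment of transfected HepG2 cells, GAL4-UAS reporter transcripts driven by an exogenous FXR-GAL4 fusion were measured by RT-PCR and capillary electrophoresis. Increases over DMSO were fitted.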

[16] = ATG_M_32_TRANS: Attagene TRANS-FACTORIAL HepG2 Assay for M32 Transcription Factor (Internal Marker) (AID 2282984; active means hit-call score of the fitted dose curve at least 0.9, where 1 is the maximum); details: HepG2 Attagene TRANS M32 internal marker reporter
Summary of the method: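 Fluorescence-detected mRNA induction, HepG2 liver cells, 24 h after dosing. Multiple GAL4-UAS reporter units introduced by transient transfection; background-control endpoint analysed for gain of signal against DMSO.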

With `O=C1NC2NC(=O)NC2N1` (configuration not stated) the outcome [1] was “inactive”, the outcome [2] was “inactive” and the outcome [3] was “inactive”. For the same compound, the outcome [4] was “inactive”, the outcome [5] was “inactive” and the outcome [6] was “inactive”. For the same compound, the outcome [7] was “inactive”, the outcome [8] was “inactive” and the outcome [9] was “inactive”. For the same compound, the outcome [10] was “inactive”, the outcome [11] was “inactive” and the outcome [12] was “inactive”.

For `O=C1OC[C@H](Cc2cccc(O)c2)[C@H]1Cc1cccc(O)c1`, the outcome [1] was “inactive”, the outcome [2] was “inactive” and the AC50 [3] was 21.8 µM (active). For the same compound, the outcome [4] was “inactive”, the outcome [13] was “inactive” and the outcome [14] was “inactive”. The outcome [7] was “inactive”, the outcome [8] was “inactive” and the outcome [9] was “inactive”. For the same compound, the outcome [10] was “inactive”, the outcome [11] was “inactive” and the outcome [12] was “inactive”.

With `OCC(O)c1ccccc1` (configuration not stated) the outcome [1] was “inactive”, the outcome [2] was “inactive” and the outcome [3] was “inactive”. For the same compound, the outcome [4] was “inactive”, the outcome [6] was “inactive” and the outcome [14] was “inactive”. The outcome [10] was “inactive”, the outcome [11] was “inactive” and the outcome [12] was “inactive”.

For `CC(=O)C(C)O` (configuration not stated), the outcome [1] was “inactive”, the outcome [2] was “inactive” and the outcome [3] was “inactive”. For the same compound, the outcome [4] was “inactive”, the outcome [6] was “inactive” and the outcome [14] was “inactive”. For the same compound, the outcome [7] was “inactive”, the outcome [8] was “inactive” and the outcome [9] was “inactive”. The outcome [10] was “inactive”, the outcome [11] was “inactive” and the outcome [12] was “inactive”.

In the case of `CCCCCC(=O)CC`, the outcome [1] was “inactive”, the outcome [2] was “inactive” and the outcome [3] was “inactive”. For the same compound, the outcome [4] was “inactive”, the outcome [15] was “inactive” and the outcome [8] was “inactive”. For the same compound, the outcome [9] was “inactive”, the outcome [11] was “inactive” and the outcome [12] was “inactive”.

For `CCc1ncc(C)[nH]1`, the outcome [1] was “inactive”, the outcome [2] was “inactive” and the outcome [3] was “inactive”. For the same compound, the outcome [4] was “inactive”, the outcome [13] was “inactive” and the outcome [14] was “inactive”. The outcome [7] was “inactive”, the outcome [9] was “inactive” and the outcome [11] was “inactive”. The outcome [12] was “inactive”.

For `C=C1CC[C@H](O)C/C1=C/C=C1\CCC[C@]2(C)[C@@H]([C@H](C)/C=C/[C@H](C)C(C)C)CC[C@@H]12`, the outcome [1] was “inactive”, the outcome [2] was “inactive” and the outcome [3] was “inactive”. The outcome [4] was “inactive”, the outcome [13] was “inactive” and the outcome [15] was “inactive”. For the same compound, the outcome [14] was “inactive”, the outcome [9] was “inactive” and the outcome [16] was “inactive”. The outcome [11] was “inactive” and the outcome [12] was “inactive”.

In the case of `OCc1ccc(Cl)cc1Cl`, the outcome [1] was “inactive”, the outcome [2] was “inactive” and the outcome [3] was “inactive”. The outcome [4] was “inactive”, the outcome [6] was “inactive” and the outcome [15] was “inactive”. The outcome [14] was “inactive”, the outcome [8] was “inactive” and the outcome [9] was “inactive”. For the same compound, the outcome [11] was “inactive” and the outcome [12] was “inactive”.

With `[O-]n1ccccc1=S.[O-]n1ccccc1=S.[Zn+2]` the outcome [1] was “inactive”, the outcome [2] was “inactive” and the outcome [3] was “inactive”. The outcome [4] was “inactive”, the outcome [6] was “inactive” and the outcome [14] was “inactive”. The outcome [8] was “inactive”, the outcome [9] was “inactive” and the outcome [16] was “inactive”. For the same compound, the outcome [11] was “inactive” and the outcome [12] was “inactive”.

In the case of `O=C1OC(=O)c2c(Br)c(Br)c(Br)c(Br)c21`, the outcome [1] was “inactive”, the outcome [2] was “inactive” and the outcome [3] was “inactive”. The outcome [4] was “inactive”, the outcome [6] was “inactive” and the outcome [7] was “inactive”. The outcome [9] was “inactive”, the outcome [16] was “inactive” and the outcome [10] was “inactive”. The outcome [11] was “inactive” and the outcome [12] was “inactive”.

With `CC(=O)CC(=O)Nc1ccccc1` the outcome [1] was “inactive”, the outcome [2] was “inactive” and the outcome [3] was “inactive”. The outcome [4] was “inactive”, the outcome [6] was “inactive” and the outcome [15] was “inactive”. For the same compound, the outcome [7] was “inactive”, the outcome [8] was “inactive” and the outcome [9] was “inactive”. The outcome [10] was “inactive”, the outcome [11] was “inactive” and the outcome [12] was “inactive”.

With `COC(=O)Nc1ccc(Cl)c(Cl)c1` the outcome [1] was “inactive”, the outcome [2] was “inactive” and the AC50 [3] was 43.7 µM (active). For the same compound, the AC50 [4] was 26.7 µM (active), the outcome [15] was “inactive” and the outcome [7] was “inactive”. The outcome [8] was “inactive”, the outcome [9] was “inactive” and the outcome [16] was “inactive”. The AC50 [10] was 79.9 µM (active), the outcome [11] was “inactive” and the outcome [12] was “inactive”.
